About 83,000 compounds went through this panel and 20% of them were active in at least one assay; those are over-represented in the sample as a whole.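 96-well plates, one dose, 48 hours. Percent growth reported; active if below 10.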 Unmarked numbers belong to inactive results. Active and inactive are the calls of the source.

Test systems include HCT-15 colon; HT29 colon; SNB-75 CNS; SNB-19 CNS; U251 CNS; SK-MEL-5 melanoma; UACC-62 melanoma; LOX IMVI melanoma; SK-MEL-28 melanoma; SK-MEL-2 melanoma; EKVX NSCLC; UO-31 renal; TK-10 renal; ACHN renal; CAKI-1 renal; A498 renal; CCRF-CEM leukemia; MOLT-4 leukemia; SN12C renal; PC-3 prostate.
What all share (assay): NCI-60 one-dose screen, 48 h (100 = growth as untreated, 0 = no growth, -100 = all killed)
Holding throughout (details): 10 µM unless noted

Consider `CCOC(=O)c1c(NC(=O)c2ccccc2C(F)(F)F)sc2c1CCC(=O)C2`, for which the growth in the assay with HCT-15 colon was 10.5%; in the assay on HT29 colon, 75.4%; in the assay with SNB-75 CNS, 65.4%; with SNB-19 CNS, 18.6%; with U251 CNS, 17.5%; in the assay on SK-MEL-5 melanoma, -50.3% (active). In addition, the growth with UACC-62 melanoma is 13%; in the assay on LOX IMVI melanoma, 3.5% (active); with SK-MEL-28 melanoma, 80.1%; with SK-MEL-2 melanoma, 91.2%; in the assay on EKVX NSCLC it was 32.2%; in the assay with UO-31 renal, -1.08% (active). In addition, the growth in the assay on TK-10 renal was 91.1%; in the assay with ACHN renal it was 6.88% (active); in the assay on CAKI-1 renal, 21.1%; in the assay with A498 renal it was 85.2%; in the assay on CCRF-CEM leukemia, 10.3%; in the assay with MOLT-4 leukemia, 94.2%.

Take `CC1(COc2ccc3ncc(C#Cc4cncc(C(=O)Nc5cccc(C(F)(F)F)c5)c4)n3n2)COC1`: the growth in the assay on HCT-15 colon is 86.1%; in the assay on HT29 colon, 82.1%; with SNB-75 CNS it was 63%; in the assay on SNB-19 CNS, 82.8%; in the assay with U251 CNS, 91.3%; in the assay on SK-MEL-5 melanoma it was 79.4%. Besides, the growth with UACC-62 melanoma is 72.9%; in the assay with LOX IMVI melanoma it was 65.6%; in the assay with SK-MEL-28 melanoma, 86.8%; with EKVX NSCLC, 101%; in the assay on UO-31 renal, 58.2%; in the assay on TK-10 renal, 128%. The growth with ACHN renal is 72.4%; in the assay with CAKI-1 renal, 81.7%; with CCRF-CEM leukemia, 88.4%; in the assay with MOLT-4 leukemia, 84.9%.

Consider `Cc1cccc2c3c(sc12)C(c1ccc(F)cc1)C(C#N)=C(/N=C/c1ccc(Cl)cc1)O3` (stereo not given), for which the growth in the assay with HCT-15 colon was 3.92% (active); in the assay with HT29 colon it was -28.5% (active); in the assay on SNB-75 CNS it was 29.5%; with SNB-19 CNS it was 26.4%; in the assay with U251 CNS, 4.91% (active); with SK-MEL-5 melanoma, 5.84% (active). Further, the growth is 18% with UACC-62 melanoma; 9.59% (active) with LOX IMVI melanoma; 62.2% in the assay with SK-MEL-28 melanoma; -5.29% (active) in the assay on SK-MEL-2 melanoma; 47.8% in the assay with EKVX NSCLC; 25.5% in the assay on SN12C renal. In addition, the growth in the assay on UO-31 renal is 34.6%; with TK-10 renal, 106%; in the assay with ACHN renal, 25.7%; with CAKI-1 renal it was 33.9%; in the assay with A498 renal, -20.2% (active); with CCRF-CEM leukemia, 13.5%. Further, the growth in the assay on MOLT-4 leukemia was 15.2%.

Consider `C#Cc1ccc(C(=O)NCc2ccc(/C=C/C(=O)c3nccn3C)cc2)cc1`, for which the growth with HCT-15 colon is 2.77% (active); in the assay with HT29 colon, 8.87% (active); with SNB-75 CNS it was 67.3%; in the assay on SNB-19 CNS it was 16.9%; in the assay on U251 CNS, 17.3%; in the assay with SK-MEL-5 melanoma, 38.8%. Moreover, the growth was 21% in the assay with UACC-62 melanoma; -74.8% (active) in the assay on LOX IMVI melanoma; 48.8% with SK-MEL-28 melanoma; 14.8% in the assay on SN12C renal; 29.3% in the assay with UO-31 renal; 45.1% in the assay on TK-10 renal. The values for the growth in the assay with ACHN renal, in the assay with CAKI-1 renal and in the assay with A498 renal were 21.6%, 43.2% and 38.1%, respectively.

With `COc1ccc(-c2nc3cccc(O)c3c(=O)n2Cc2ccccc2)cc1COc1ccc(NC(C)=O)cc1`, the growth with HCT-15 colon is 12.5% [3 µM]; in the assay on HT29 colon, 55.9% [3 µM]; in the assay on SNB-75 CNS, 44.8% [3 µM]; in the assay on SNB-19 CNS, 42% [3 µM]; in the assay on PC-3 prostate it was 36.5% [3 µM]; in the assay with SK-MEL-5 melanoma, 29.4% [3 µM]. In addition, the growth was 37.3% [3 µM] with UACC-62 melanoma; 2.67% [3 µM] (active) in the assay with LOX IMVI melanoma; 55.4% [3 µM] in the assay with SK-MEL-28 melanoma; 86.8% [3 µM] in the assay with SK-MEL-2 melanoma; 79.5% [3 µM] in the assay on EKVX NSCLC; 62.3% [3 µM] with SN12C renal. Also, the growth with UO-31 renal was 74.2% [3 µM]; with TK-10 renal it was 69.4% [3 µM]; in the assay with ACHN renal, 36.2% [3 µM]; with CAKI-1 renal it was 57% [3 µM]; in the assay on A498 renal it was 70.5% [3 µM]; in the assay on CCRF-CEM leukemia, 41.6% [3 µM].

With `COc1ccc(/C=C/C(=O)c2cccc(NC(=O)CSc3nc4ccccc4c(=O)n3-c3ccccc3)c2)cc1OC`, the growth in the assay with HCT-15 colon was 89.5%; with HT29 colon, 112%; with SNB-75 CNS it was 86.2%; in the assay on SNB-19 CNS, 93.4%; in the assay on U251 CNS, 101%; in the assay on SK-MEL-5 melanoma, 99%. Also, the growth was 89.9% in the assay with UACC-62 melanoma; 91.5% in the assay on LOX IMVI melanoma; 115% with SK-MEL-28 melanoma; 104% in the assay on SK-MEL-2 melanoma; 103% in the assay with EKVX NSCLC; 105% in the assay with SN12C renal. Also, the growth with UO-31 renal is 91.9%; with TK-10 renal it was 125%; in the assay with ACHN renal it was 100%; in the assay with CAKI-1 renal, 88%; in the assay on A498 renal it was 99.4%; in the assay on CCRF-CEM leukemia, 115%. In the assay with MOLT-4 leukemia, the growth is 91.1%.

For `Nn1c(N/N=C/c2nc3ccccc3s2)n[nH]c1=S`, the growth in the assay on HCT-15 colon was 122%; in the assay on HT29 colon, 112%; in the assay with SNB-75 CNS, 51.5%; in the assay on SNB-19 CNS it was 104%; with U251 CNS it was 113%; in the assay on SK-MEL-5 melanoma, 100%. Besides, the growth in the assay on UACC-62 melanoma is 92.1%; with LOX IMVI melanoma it was 102%; with SK-MEL-28 melanoma, 114%; with SK-MEL-2 melanoma, 107%; in the assay with EKVX NSCLC, 64.9%; in the assay on SN12C renal, 86.3%. Moreover, the growth was 58% in the assay on UO-31 renal; 88.3% in the assay with TK-10 renal; 98% with ACHN renal; 66.7% in the assay on CAKI-1 renal; 77.5% in the assay with A498 renal; 115% in the assay with MOLT-4 leukemia.

For the compound `Cc1ccc(-c2cc3nc(C(Cl)Cl)nc(-c4cccs4)n3n2)cc1`, the growth is 61.7% with HCT-15 colon; 39.2% with HT29 colon; 110% with SNB-75 CNS; 63.8% with SNB-19 CNS; 39.4% with U251 CNS; 96.8% in the assay with SK-MEL-5 melanoma. Moreover, the growth was 96.2% with LOX IMVI melanoma; 87.4% with SK-MEL-28 melanoma; 105% in the assay on SK-MEL-2 melanoma; 66.3% in the assay with EKVX NSCLC; 70.7% with UO-31 renal; 141% in the assay on TK-10 renal. In addition, the growth with ACHN renal is 21%; in the assay on CAKI-1 renal it was 55.6%; with A498 renal, 84.3%; in the assay with CCRF-CEM leukemia, 104%; in the assay with MOLT-4 leukemia, 98.6%.

The record behind these values is PubChem BioAssay (NCI).
